High-throughput results from PubChem BioAssay.
KCNQ2 pot: potentiators of rat KCNQ2 potassium channel. Potassium voltage-gated channel subfamily KQT member 2 (Rattus norvegicus), O88943. CHO-K1 KCNQ2, FluxOR thallium flux fluorescence; hits give high values. B-score at 10 µM. actives 0.54% (n = 310,000). AID 2239, 2010;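 active = fluorescence ratio B-score at least 3 SD of library B-scores, with initial fluorescence B-score within 3 of them, cut at about 5.3 in these data; same plate scores as AID 2156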;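 note: B-score of peak minus minimum over baseline fluorescence ratio after K+ and Tl+ stimulus; positive B-score means potentiation of KCNQ2 with more thallium influx and brighter signal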
Target sequence (O88943 whole entry, looked up): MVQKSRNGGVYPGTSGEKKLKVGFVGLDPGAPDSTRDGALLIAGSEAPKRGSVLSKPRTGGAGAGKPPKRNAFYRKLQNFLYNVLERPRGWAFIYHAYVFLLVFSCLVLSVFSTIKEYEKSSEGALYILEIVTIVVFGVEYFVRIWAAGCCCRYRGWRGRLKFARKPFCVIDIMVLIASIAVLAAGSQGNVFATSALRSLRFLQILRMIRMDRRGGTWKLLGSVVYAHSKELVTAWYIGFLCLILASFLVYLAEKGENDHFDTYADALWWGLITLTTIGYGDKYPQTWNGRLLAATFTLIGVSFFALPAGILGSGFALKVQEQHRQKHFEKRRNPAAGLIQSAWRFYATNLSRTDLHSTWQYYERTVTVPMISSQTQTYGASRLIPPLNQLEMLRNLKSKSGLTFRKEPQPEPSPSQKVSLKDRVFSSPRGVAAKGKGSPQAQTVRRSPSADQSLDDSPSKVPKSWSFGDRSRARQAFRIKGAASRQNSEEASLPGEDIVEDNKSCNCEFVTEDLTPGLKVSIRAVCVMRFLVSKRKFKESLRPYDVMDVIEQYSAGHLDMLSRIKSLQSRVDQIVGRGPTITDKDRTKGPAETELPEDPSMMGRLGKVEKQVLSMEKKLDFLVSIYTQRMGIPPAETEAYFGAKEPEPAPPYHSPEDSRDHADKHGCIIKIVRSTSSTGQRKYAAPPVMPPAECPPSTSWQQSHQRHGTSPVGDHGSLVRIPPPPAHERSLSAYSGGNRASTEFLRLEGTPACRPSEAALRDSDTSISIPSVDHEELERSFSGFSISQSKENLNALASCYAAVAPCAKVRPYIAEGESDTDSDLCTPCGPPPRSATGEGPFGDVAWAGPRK
KCNQ2 block: rat KCNQ2 potassium channel inhibitors, primary screen, cell-based, CHO-K1, FluxOR thallium flux, B-score. actives 1.1% (n = 310,000). Potassium voltage-gated channel subfamily KQT member 2 (Rattus norvegicus), O88943. AID 2156, 2009. 20 min; hits give low values. B-score at 10 µM;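 active = fluorescence ratio B-score at most minus 3 library SDs, with starting brightness B-score within 2 library SDs, cut at about -5.5 in these data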
An asterisk follows results filed as active; ! = a repeat was not active. Shown are actives, neighbours in structure and some others; about 1.6% of the full set was active somewhere.

C=C(C)C1CCC(C)=C1COC(=O)Nc1ccccc1 (centres undefined) was read as KCNQ2 pot -5.9 and KCNQ2 block -5.9*.
`COc1ccc(OCCSc2nnc(CC(=O)Nc3cccc(Cl)c3Cl)n2C)cc1` gave KCNQ2 pot -8.1 and KCNQ2 block -8.1*.
For O=C(CCNC(=O)c1ccccc1Cl)Nc1nnc(C2CC2)s1 the results were KCNQ2 block inactive.
Screening CCC(=O)N1N=C(c2ccc(Cl)cc2)CC1c1ccco1 (centres undefined) returned KCNQ2 block inactive.
O=C(Nc1nc2ccc(F)cc2s1)C1=COCCO1 was read as KCNQ2 block inactive.
Screening COc1ccc(-c2oc3c(CC=C(C)C)c(O[C@@H]4O[C@H](CO)[C@@H](O)[C@H](O)[C@H]4O)cc(O)c3c(=O)c2O[C@@H]2O[C@@H](C)[C@H](O)[C@@H](O)[C@H]2O)cc1 returned KCNQ2 block inactive.
For Cc1nc(=S)c2ccccc2[nH]1 the results were KCNQ2 pot 1.1 and KCNQ2 block inactive.
For CC(Oc1cccc(Cl)c1)C(=O)Nc1cc(S(=O)(=O)N2CCCCC2)ccc1N1CCOCC1 (centres undefined) the results were KCNQ2 pot -7.6 and KCNQ2 block -7.6*.
`CCCCc1ccc(NC(=O)CC(C)(C)C)cc1` gave KCNQ2 pot 14* and KCNQ2 block inactive.
For NC(=O)CSc1nc2ccccc2c(=O)n1Cc1ccco1 the results were KCNQ2 block inactive.
`CS(=O)(=O)c1ccccc1C(=O)N(CCc1ccccc1)Cc1ccccc1` gave KCNQ2 pot -5.6 and KCNQ2 block -5.6*.
Screening COc1ccccc1NC(=O)CNC(c1ccccc1)c1ccccc1 returned KCNQ2 pot -6.1 and KCNQ2 block -6.1*.
`COc1cc(OC)c(OC)cc1CN(C)C(c1ccccc1)c1nnnn1-c1ccccc1C` (centres undefined) gave KCNQ2 block inactive.
`Cc1c(C(=O)N2CCCCC2)c(S(=O)(=O)NCCc2ccc(Cl)cc2)c(C)n1C` gave KCNQ2 pot 0.38 and KCNQ2 block inactive.
`Cc1[nH]c(C)c(S(=O)(=O)NCc2ccc(OC(C)C)cc2)c1C(=O)N1CCCC1` gave KCNQ2 pot -5.7 and KCNQ2 block -5.7*.
For O=C(O)CNC(=O)c1ccccc1Br the results were KCNQ2 pot 0.03 and KCNQ2 block inactive.
`COc1ccc(NC(=O)N2CCN(C(=O)C3CCCO3)CC2)cc1` (centres undefined) gave KCNQ2 block inactive.
CC(C)CCN(C(=S)Nc1cccc(F)c1)C1CCN(C(C)C)CC1 was read as KCNQ2 pot 0.47 and KCNQ2 block inactive.
`COCCCNC(=O)c1ccccc1Oc1ccccc1` gave KCNQ2 block inactive.
For COC(=O)c1ccc(CNC(=O)c2c3c(nc4ccccc24)CCN(Cc2ccccc2)C3)cc1 the results were KCNQ2 pot -6.2 and KCNQ2 block -6.2*.
CCc1cccc(C)c1NC(=O)c1cccc(N(C)C)c1 was read as KCNQ2 pot -6.9 and KCNQ2 block -6.9*.
Screening Cn1ccnc1Sc1nc(Nc2cccc(Cl)c2)nc(N2CCOCC2)n1 returned KCNQ2 pot -6.2 and KCNQ2 block -6.2*.
Screening CCOCCn1c(=NC(=O)CSCC(=O)N2CCOCC2)sc2cc(OC)ccc21 returned KCNQ2 pot 0.4 and KCNQ2 block inactive.
For CCCNC(=O)c1ccc(Cn2cc(-c3ccc(OC)cc3)nc2C(C)N)cc1 (centres undefined) the results were KCNQ2 pot 1.2 and KCNQ2 block inactive.
CN(C)CCn1c(=N)n(CC(O)c2ccc(Cl)c(Cl)c2)c2ccccc21 (centres undefined) was read as KCNQ2 pot 1.2 and KCNQ2 block inactive.
For NS(=O)(=O)c1ccc(CCNC(=O)C(=O)NCC2OCCN2S(=O)(=O)c2ccc(Cl)cc2)cc1 (centres undefined) the results were KCNQ2 block inactive.
Screening CCOC(=O)N1C(=O)[C@](CC)(c2ccccc2)N1C(=O)OCC returned KCNQ2 pot 0.2 and KCNQ2 block inactive.
`CC1CCN(c2ccccc2NC(=O)c2cc([N+](=O)[O-])ccc2N2CCOCC2)CC1` gave KCNQ2 pot -5.7 and KCNQ2 block -5.7*.
Screening Cc1cccc(SC2CCN(C(=O)C3CCC(=O)N(C4CC4)C3)CC2)c1 (centres undefined) returned KCNQ2 block inactive.
For CCO[C@H]1OC(C(=O)O)=C[C@@H](c2coc3ccccc3c2=O)[C@@H]1CCCO the results were KCNQ2 pot 1.5 and KCNQ2 block inactive.
CC(C)C(=O)NC(=S)N(Cc1ccccc1)Cc1ccccc1 was read as KCNQ2 block inactive.
Screening O=C(NCCC1CCCCN1S(=O)(=O)c1cccs1)C(=O)NCc1ccccc1 (centres undefined) returned KCNQ2 block inactive.
`O=C(Nc1csc(Cc2c(Cl)cccc2Cl)n1)NN1CCOCC1` gave KCNQ2 pot 6.1* and KCNQ2 block inactive.
For CCOc1ccc(OCC)c(NC(=O)CCNS(=O)(=O)c2cc(Br)cnc2N)c1 the results were KCNQ2 pot 1.1 and KCNQ2 block inactive.
`CCNc1c(NS(=O)(=O)c2ccc(OC)cc2)c(=O)oc2ccccc12` gave KCNQ2 pot 1.3 and KCNQ2 block inactive.
Screening COc1ccccc1CNC(=O)CN(Cc1ccc(Cl)cc1)S(C)(=O)=O returned KCNQ2 pot -5.9 and KCNQ2 block -5.9*.
For N#CC(C#N)=Cc1cnc(N2CCN(c3ccccc3)CC2)s1 the results were KCNQ2 pot 0.36 and KCNQ2 block inactive.
For O=C(c1ccc(COc2ccc3c(c2)CCC3)o1)N1CCN(c2ccccc2)CC1 the results were KCNQ2 pot -8 and KCNQ2 block -8*.
For COc1ccc(S(=O)(=O)N2CCCC2)cc1C(C)C the results were KCNQ2 pot -6.9 and KCNQ2 block -6.9*.
For COc1ccccc1NC(C)C(=O)N/N=C/c1ccccc1OCc1cccc(Br)c1 (centres undefined) the results were KCNQ2 pot -6.3 and KCNQ2 block -6.3*.
For CCNC(=O)n1cc(-n2cncn2)c(-c2ccc(Cl)cc2)n1 the results were KCNQ2 pot 0.34 and KCNQ2 block inactive.
Cc1ccccc1Cn1ccc(-c2ccc3c(c2)OCO3)n1 was read as KCNQ2 pot -6.7 and KCNQ2 block -6.7*.
`Cc1ccc(-c2ccc(C(=O)O)[nH]2)cc1` gave KCNQ2 block inactive.
`CCN(CC)C(=S)NC(=O)c1ccc(OC)c(Br)c1` gave KCNQ2 pot 2.2 and KCNQ2 block inactive.
C=CCOC(=O)C1=C[C@@H](c2coc3ccccc3c2=O)C[C@@H](OCCCCO)O1 was read as KCNQ2 pot 0.31 and KCNQ2 block inactive.
For Clc1cccc2c1Sc1ccccc1CC2N1CCNCC1 (centres undefined) the results were KCNQ2 pot -7.9 and KCNQ2 block -7.9*.
Screening Cc1cnc(CN(C)Cc2c(C(=O)N3CCc4ccccc4C3)nc3ccc(Cl)cn23)[nH]1 returned KCNQ2 block inactive.
CC(C)(C)OC(=O)NCCc1nnc(SCc2c(Cl)cccc2Cl)o1 was read as KCNQ2 block inactive.
CCN1C(=O)/C(=C/c2ccc(C)s2)SC1=Nc1ccc(OC)cc1 was read as KCNQ2 pot -6.3 and KCNQ2 block -6.3*.
